Measurements reported in PubChem BioAssay (EPA / NIEHS).
Records with an inconclusive call do not appear. Activity calls are given as the source filed them. Rule for the calls: active = hit-call score of the fitted dose curve at least 0.9, where 1 is the maximum; inconclusive = response in the unintended direction; inactive = score below 0.9.

These molecules were tested against Estrogen receptor (Homo sapiens) (UniProt P03372) (assay: ATG_ERa_TRANS: Attagene TRANS-FACTORIAL HepG2 Assay for human Estrogen Receptor alpha (ERa) (AID 2282970)). Details: HepG2 Attagene TRANS ERa GAL4 reporter, mRNA.
Sequence of Estrogen receptor (Homo sapiens) (P03372 whole entry, looked up, the tested form may be a part): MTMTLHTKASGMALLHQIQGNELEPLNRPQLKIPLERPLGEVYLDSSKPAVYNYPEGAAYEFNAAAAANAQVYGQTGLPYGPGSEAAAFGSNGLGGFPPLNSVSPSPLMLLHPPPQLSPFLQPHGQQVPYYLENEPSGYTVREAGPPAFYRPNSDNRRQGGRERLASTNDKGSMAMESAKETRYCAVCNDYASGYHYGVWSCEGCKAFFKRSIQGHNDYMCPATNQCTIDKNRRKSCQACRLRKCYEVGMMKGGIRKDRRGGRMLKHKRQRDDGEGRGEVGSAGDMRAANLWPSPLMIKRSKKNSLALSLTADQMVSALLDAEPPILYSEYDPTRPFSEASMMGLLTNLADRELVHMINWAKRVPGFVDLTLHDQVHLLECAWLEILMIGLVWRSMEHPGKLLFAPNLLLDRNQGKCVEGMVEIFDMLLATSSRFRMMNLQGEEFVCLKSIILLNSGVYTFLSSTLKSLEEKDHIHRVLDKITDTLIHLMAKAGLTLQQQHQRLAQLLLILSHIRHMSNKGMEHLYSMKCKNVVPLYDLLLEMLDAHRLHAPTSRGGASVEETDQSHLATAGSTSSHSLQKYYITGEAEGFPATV
Method: ATG_TRANS is a cell-based, multiplexed-readout assay that uses HepG2, a human liver cell line, with measurements taken at 24 hours after chemical dosing in a 24-well plate.ATG_ERa_TRANS is one of 30 assay component(s) measured or calculated from the ATG_TRANS assay. It is designed to make measurements of mRNA induction, a form of inducible reporter, as detected with fluorescence intensity signals by Reverse transcription polymerase chain reaction (RT-PCR) and Capillary electrophoresis technology.Data from the assay component ATG_ERa_TRANS was analyzed into 1 assay endpoint. This assay endpoint, ATG_ERa_TRANS, was analyzed in the positive analysis fitting direction relative to DMSO as the negative control and baseline of activity. Using a type of inducible reporter, measures of mRNA for gain-of-signal activity can be used to understand the reporter gene at the transcription factor-level as they relate to the gene ESR1. Furthermore, this assay endpoint can be referred to as a primary readout, because this assay has produced multiple assay endpoints where this one serves a reporter gene function. To generalize the intended target to other relatable targets, this assay endpoint is annotated to the nuclear receptor intended target family, where the subfamily is steroidal.
Human liver HepG2 cells are transiently transfected with multiple reporter transcription units (MRTUs) in 6-well plates using FuGene 6 reagent (Roche; 3 ml FuGene/1 mg DNA). The MRTU constructs are regulated by a cis-regulating element (promoter). […] A major difference between the CIS and TRANS system is that in CIS activities of endogenous TFs are measured, whereas the TRANS assay evaluates changes in activities of exogenous, chimeric NR-Gal4 proteins. […] At the end of 24 hour incubation, total RNA was isolated using TriZol reagent (Invitrogen). The isolated RNA is then reverse-transcribed using oligo(dT) primer and Mo-MLV reverse transcriptase (Invitrogen) with DNAse I (Ambion) treatment for 30 min. The one-tenth of the produced cDNA was amplified by PCR using Taq DNA polymerase (Invitrogen) and two reporter sequence-specific primers. The PCR products were fluorescently labeled by primer extension with 6-arboxyfluorescein (6-FAM) 5'-labeled reporter sequence-specific primer (2 min at 95 C, 20 s at 68 C and 10 min at 72 C) and these products were digested with 5U of HpaI (New England Biolabs) for 2h at 37 C. […] The raw capillary electrophoresis data was processed using Attagraph software (Attagene).

Compound | outcome | AC50
CCCCOC(=O)[C@H](C)O | inactive | 
CCCCCCCCCCCC(=O)Cl | inactive | 
C=CC(=O)OCC(F)(F)C(F)(F)C(F)(F)COC(=O)C=C | inactive | 
C=CC(=O)OCC(F)(F)C(F)(F)C(F)(F)C(F)(F)C(F)(F)C(F)(F)C(F)(F)C(F)F |  | 1.52 µM (active)
O=S(=O)(O)c1ccc(Cl)cc1 | inactive | 
CN(C(=O)C(F)(F)C(F)(F)C(F)(F)F)[Si](C)(C)C | inactive | 
CC(O)C#CC(C)O (stereo not given) | inactive | 
COc1ccccc1C=O | inactive | 
CSc1ccc(O)cc1C |  | 11.3 µM (active)
O=C1C=CC(=O)N1c1ccccc1 | inactive | 
CCN(CC)c1ccc(C=O)c(O)c1 | inactive | 
CCc1cccc(C)c1N(C(=O)C(=O)O)C(C)COC (stereo not given) | inactive | 
O=C(O)C(F)(F)OC(F)(F)C(F)(F)OC(F)(F)C(F)(F)OC(F)(F)F | inactive | 
O=C(O)C(F)(F)C(F)(F)C(F)(F)OC(F)(C(F)(F)F)C(F)(F)F | inactive | 
CCCCCCCCCCCCC[N+](C)(C)Cc1ccccc1 | inactive | 
NS(=O)(=O)C(F)(F)C(F)(F)C(F)(F)C(F)(F)C(F)(F)C(F)(F)F |  | 13.9 µM (active)
Cc1cc(O)c(C(C)(C)C)cc1C(C)(C)C | inactive | 
OCC(F)(F)C(F)(F)C(F)(F)C(F)(F)C(F)(F)C(F)(F)CO |  | 0.0538 µM (active)
CC1=CC2C3C=CC(C3)C2C1C (stereo not given) | inactive | 
O=C1c2ccccc2C(=O)c2c(Cl)cccc21 |  | 2.88 µM (active)

Compound | outcome | AC50
C=C(C)C(=O)OCC(F)(F)C(F)(F)C(F)(F)C(F)F | inactive | 
CCC(Cc1c(I)cc(I)c(N)c1I)C(=O)O (stereo not given) |  | 4.99 µM (active)
CCN(CCO)S(=O)(=O)C(F)(F)C(F)(F)C(F)(F)C(F)(F)C(F)(F)C(F)(F)C(F)(F)C(F)(F)F | inactive | 
O=C1c2c(O)ccc(Nc3ccc(CCO)cc3)c2C(=O)c2c([N+](=O)[O-])ccc(O)c21 | inactive | 
Nc1cc([N+](=O)[O-])cc(Cl)c1O | inactive | 
Cc1ccc(S(=O)(=O)C(I)I)cc1 | inactive | 
Cc1cc(C)c(O)c(C(C)(C)C)c1 | inactive | 
O=C(Cl)C(F)(F)C(F)(F)C(F)(F)C(F)(F)C(F)(F)C(F)(F)C(F)(F)F |  | 53.1 µM (active)
CNS(=O)(=O)C(F)(F)C(F)(F)C(F)(F)C(F)(F)C(F)(F)C(F)(F)C(F)(F)C(F)(F)F |  | 9.26 µM (active)
CCOCN(C(=O)CS(=O)(=O)O)c1c(C)cccc1CC | inactive | 
O=S(=O)(O)CCC(F)(F)C(F)(F)C(F)(F)C(F)(F)C(F)(F)C(F)(F)C(F)(F)C(F)(F)F | inactive | 
CCN(CC)c1ccc2c(c1)Oc1cc(N(CC)CC)ccc1C21OC(=O)c2ccccc21 | inactive | 
NCC(F)(F)C(F)(F)C(F)(F)C(F)(F)C(F)(F)C(F)(F)C(F)(F)C(F)(F)F | inactive | 
Oc1ccc2c(c1)CCC2 |  | 22.6 µM (active)
O=C(Cl)C(F)(F)C(F)(F)C(F)(F)C(F)(F)C(F)(F)C(F)(F)F | inactive | 
CCOC(=O)CCC(C)=O | inactive | 
CCOCOCC | inactive | 
O=C(c1ccccc1)c1ccc(Cl)cc1 |  | 12.1 µM (active)
CCCCCCCCCCCCCC[P+](CCCC)(CCCC)CCCC | inactive | 
OCCCc1cccnc1 | inactive | 
